# Assay results from ChEMBL document CHEMBL3988442, “University of Dundee, Small-Polar-MMV Screening Library” (2021).
# About 13,000 (27%) of roughly 48,000 compounds showed an effect of 50% or more. Some of the results follow.
# System: Wolbachia pipientis
# Experiment: Anti-Wolbachia Cell-Based Screen
# Assay type: functional
# Set-up: scale not given: in the data most compounds retested in dose-response had high values
# Settings: 5 µM
row,SMILES,Percent Effect [%]
1,CS(=O)(=O)N1CCC(c2nccn2Cc2ccccn2)CC1,3.46
2,c1ccc2nc(N3CCCC3)c(NCc3nnc4n3CCC4)nc2c1,-27.33
3,O=C(CCn1ccccc1=O)N1CCN(Cc2cccc(Cl)c2)CC1,-6.995
4,COc1ccc(CNc2nc(C3CC3)no2)cc1OC,-4.91
5,CN(C)C(CNCc1nc(-c2ccsc2)no1)c1ccsc1 (stereo not given),7.6
6,CSCCCN1CCCC1c1noc(C)n1 (stereo not given),-3.652
7,O=C(NCC1(O)CCOc2ccccc21)Nc1ccccc1 (stereo not given),-14.8
8,Cc1nonc1NC(=O)c1ccc(F)c(COCC2CC2)c1,-55.79
9,O=C(N1CCOCC1)N1C(CN2CCOCC2)[C@]2(O)CC[C@H]1CC2 (stereo not given in full),118.3
10,OCCNc1cc(N2CCN(Cc3ccccc3)C(CCO)C2)ncn1 (stereo not given),0.1628
11,COC(=O)CCN(C)C(=O)c1csc(Cc2ccccc2F)n1,117.5
12,CSc1cc2c(cc1NC(=O)N(C)Cc1cnn(C)c1)OCCO2,-6.777
13,CC1(C)CC(CC(=O)N2CC(C)(C)[C@@](C)(O)C2)CC(C)(C)N1,-10.88
14,Cc1cc2n(n1)CC(CNC1CCN(Cc3ccccn3)CC1)CN2 (stereo not given),3.925
15,Cc1ncsc1CN1CCn2c(COc3cccnc3)cnc2C1C.O=C(O)C(F)(F)F.O=C(O)C(F)(F)F (stereo not given),-6.197
16,Cc1ccc(CN2CCc3onc(C(=O)Nc4cccnc4)c3C2)o1.O=C(O)C(F)(F)F.O=C(O)C(F)(F)F,119.7
17,O=C1CNCC(C(=O)N2CC(Oc3ccccc3Cl)C2)N1 (stereo not given),-5.2
18,O=C(Nc1ccc(-c2csnn2)cc1)N1CCC(N2CCCC2)C1 (stereo not given),0.9
19,O=C(O)C(F)(F)F.O=C(c1ccc(F)cc1)N1C[C@H]2CCC[C@@]2(COCc2ccncc2)C1,3.034
20,COc1cn(-c2ccccc2)nc1C(=O)NCCN1CCCC(C)C1 (stereo not given),85.45
21,COC(=O)C(NC(=O)c1ccco1)c1cc(F)ccc1F (stereo not given),-3.431
22,CCNC(c1ccc(Br)cc1)c1cccnc1 (stereo not given),106.3
23,CC(C)Oc1cc(N2CCC(C(N)=O)CC2)nc(N)n1,11.1
24,Cc1cc(CN(C)C(=O)NCc2cccc(N3CCCC3=O)c2)no1,2.405
25,O=C(CN1CCOC(Cn2cccn2)C1)NCCc1ccc(F)cc1 (stereo not given),-2.964
26,O=C(O)C(F)(F)F.O=C(c1ccccc1)N1C[C@@H]2CCCO[C@@H]2[C@H](N2CCCC2)C1,0.7695
27,O=C(CC1CC1)N[C@@H]1CN(Cc2nccs2)C[C@@H]2CCCO[C@@H]21,-7.838

row,SMILES,Percent Effect [%]
1,COC(=O)c1ccoc1CN(C)CC(=O)NC1CC1,113.9
2,CC(C)CN(c1cn[nH]c1)S(=O)(=O)c1cccc(C#N)c1,-11.66
3,CC1COCCN1Cc1nc(-c2cccs2)no1 (stereo not given),6.189
4,CC(C)Oc1cc(N2CCC(N3CCC(O)CC3)CC2)nc(N)n1,11.59
5,COc1cc2cc(C)c(SCCN3CCCCC3)nc2cc1OC.Cl,107.6
6,CCC(=O)N1CCCCC1c1nc(N(C)C)ncc1-c1cc(C)no1 (stereo not given),127.9
7,O=C(c1cccnc1)C1CCCN(c2nnc(C3CC3)o2)C1 (stereo not given),-9.968
8,CCc1n[nH]c(C2CN(CCc3cccs3)CCO2)n1 (stereo not given),2.973
9,Cn1ncc2c1C(COCC1CC1)CN(S(C)(=O)=O)C2 (stereo not given),3.209
10,COc1ccc(C2=C(C)C(N3CCc4ccccc43)=NS2(=O)=O)cc1,41.03
11,Cc1occc1C(=O)N1CCC2(CCN(Cc3ccccn3)C2=O)C1.O=C(O)C(F)(F)F (stereo not given),103.9
12,COc1c(CNCc2ccccc2-n2ccnc2)c(C)nn1C,-0.9457
13,CC(=O)N1CCC(c2nccnc2-c2ccc(F)c(F)c2)CC1,101.1
14,Cc1ccc(NS(=O)(=O)c2cccc(C#N)c2)c(CN(C)C)c1,5.777
15,CN(C)CCO[C@H]1CN(Cc2ccc3c(c2)OCO3)[C@@H]2COC[C@H]12.O=C(O)C(F)(F)F.O=C(O)C(F)(F)F,-6.328
16,CCS(=O)(=O)NCCNc1c(C#N)cnc2c(C)cc(F)cc12,-8.935
17,CN(Cc1ccc(F)c(F)c1)C(=O)CCc1nc(-c2nnc[nH]2)no1,-9.092
18,CN(CC(=O)N1CCCC1Cn1cccn1)C1CC1 (stereo not given),-6.628
19,Cc1cc(CN(C)C(=O)Nc2cnc3c(c2)c(C)nn3C)no1,2.843
20,O=S(=O)(CCNCc1ccc2c(c1)CCO2)N1CCOCC1,0.3646
21,Cc1cc(C(=O)N(C)Cc2ccoc2)c(NC(=O)C(C)(C)C)s1,-2.438
22,O=C(NCC[S+]([O-])Cc1ccccc1)c1ccc2[nH]c(=O)[nH]c2c1 (stereo not given),105
23,O=C(Cc1ccc(Br)cc1)N1CC(S(=O)(=O)C2CCCCC2)C1,-12.58
24,CN1[C@@H](C(=O)NCC2CC2)C[C@H]2CN(Cc3ccsc3)C[C@H]21.O=C(O)C(F)(F)F.O=C(O)C(F)(F)F,106.3
25,CC(C)Oc1ccc(CN2CCN3CCN(C)CC3C2)cc1CO (stereo not given),9.29
26,O=S(=O)(C1CC1)N1CCc2ncc(Cn3cccn3)n2CC1,-13.53
27,CCN(CCn1cccn1)C(=O)CN1C(=O)OC[C@@H]1C(C)C,-18.11

row,SMILES,Percent Effect [%]
1,Cc1cc(C(=O)N2C[C@H]3CC[C@@H]2CN(C)C3)ccc1Cl,-9.049
2,COc1ccccc1CN1CC[C@]2(C[C@H](OC)CO2)C1.O=C(O)C(F)(F)F,9.484
3,CO[C@@H]1CCN(S(=O)(=O)c2cn(C)cn2)[C@H]1Cc1cnn(C)c1.O=C(O)C(F)(F)F,2.669
4,CCOC1CC2(CCN(C(=O)COC)CC2)c2cc(C)ccc21 (stereo not given),10.7
5,O=C(CN1CCc2c(ncn2C2CC2)C1)NC1CCN(C2CC2)CC1,121.2
6,c1coc(-c2noc(CN3CCC(c4ccn[nH]4)CC3)n2)c1,3.524
7,Cc1noc(C)c1C(=O)NCc1cc[nH]n1,-8.617
8,Cn1c(CN2CCCC2)nnc1C1CCCN(C(=O)C2CCOCC2)C1 (stereo not given),-15.35
9,CCCc1nnc(N2CCN(c3cccc(C)c3C)CC2)o1,106.7
10,O=C1CC(c2ccc(F)c(F)c2)c2snc(C(=O)O)c2N1 (stereo not given),8.498
11,Cc1cnc(CN2CCCCC2c2nc(-c3ccccc3)no2)cn1 (stereo not given),19.76
12,CC(C)CS(=O)(=O)N1C[C@H]2C[C@H](C(=O)N3CCOCC3)[C@@H](C1)O2,113.5
13,O=C([C@H]1CCS(=O)(=O)[C@@H]2CN(Cc3ccc(F)cc3)C[C@H]12)N1CCCC1,-0.8548
14,Cc1nnc([C@@H]2CC[C@@H]3[C@@H](CCN3S(=O)(=O)C3CC3)O2)o1,10.23
15,Cc1cc(N2CCC(n3cc(CN4CCSCC4)nn3)CC2)ccn1,-12.68
16,Cc1cnn(CCNCc2csc(C)n2)c1,11.83
17,O=C(c1cc(C2CC2)[nH]n1)N1CCN(Cc2ccccc2)CC1,113.8
18,Cc1nc(CNC(C(=O)N2CCOCC2)c2ccccc2)cs1 (stereo not given),-4.254
19,CCOC(=O)CNC(=O)N1CCOC(CCc2ccccc2)C1 (stereo not given),-4.892
20,CCNC(=O)N1CC[C@H]2CC(=O)N(C3CCCCC3)CC[C@H]2C1,0.2272
21,O=c1cc(N2CCCC2)cnn1CC(F)F,95.3
22,O=C(Nc1ccccc1)c1ccc(NCc2nccs2)nn1,3.378
23,CN(C)CCNC(=O)C1Cc2nc(-c3ccsc3)sc2N1CC1CC1.O=C(O)C(F)(F)F (stereo not given),106.6
24,Cc1cc(Nc2nc(C)cs2)nc(C2CCCCN2CCO)n1 (stereo not given),-3.809
25,NS(=O)(=O)c1cc(C(=O)N2CCCC(n3ccnc3)C2)cs1 (stereo not given),104.4
26,COCC(=O)Nc1ccc(-c2noc([C@@H]3CCCN3C(C)C)n2)cn1,57.87
27,COc1ncccc1CN1Cc2nccn2CC(CN2CCCC2)C1 (stereo not given),87.46

row,SMILES,Percent Effect [%]
1,CC(=O)N1CCO[C@@H]2CN(S(=O)(=O)C3CC3)CC[C@@H]2C1,114.1
2,Cc1cc(C(=O)NS(C)(=O)=O)ccc1I,1.042
3,Cc1cc(SCC(=O)O)nc2nn(CC(F)F)c(C)c12,120.4
4,O=C(C1CCCN(C2CCOCC2)C1)N1CCc2ncccc2C1 (stereo not given),101.2
5,COc1cc2ccccc2cc1C(=O)N1CCCC(c2nncn2C)C1 (stereo not given),138.9
6,Cc1ccc(-c2nnc(CN3CCNC(=O)C3)o2)cc1,-29.77
7,CC(C)(O)CN1CCN(C(=O)c2cc(Cl)cc3cccnc23)CC1,-2.728
8,COc1ccccc1OCc1cc(C(=O)N2CCC(C(C)O)CC2)n[nH]1 (stereo not given),7.435
9,O=C(O)C(F)(F)F.O=S(=O)(C1CC1)N1CCC2(CC1)CC(Oc1cccnc1)CO2 (stereo not given),3.761
10,Cc1cc(C)n(CC2CCCN2CCC(=O)Nc2cc(C)on2)n1 (stereo not given),109.3
11,Cn1nc(Cn2cccn2)c2c1CN(C1CCOCC1)C2.O=C(O)C(F)(F)F,2.859
12,CCC(C)(N)c1nc(C(C)C)cc(=O)[nH]1.Cl (stereo not given),-2.59
13,CC(=O)c1ccc(Cl)c(Cl)c1OCC(=O)NC(C)C,-9.893
14,COc1cc(F)c(C(=O)NCc2ccon2)c(F)c1,-19.7
15,Cc1csc(NC(=O)CN2CCc3nn(C)c(=O)cc3C2)n1,-32.21
16,CC(C)(C)CCN1CCN(Cn2nccc2-c2cccnc2)CC1,-19.45
17,CC(C(=O)Nc1ccc(N2CCCCC2)nc1)n1cncn1 (stereo not given),95.56
18,CNC(=O)c1cccnc1NCc1ccc(Cn2cccn2)cc1,-20.21
19,COCC(=O)N1CCCN(C(=O)C2Cc3ccccc3CN2C)CC1 (stereo not given),-0.0278
20,CC(C)CNC(=O)[C@H]1CCS(=O)(=O)[C@@H]2CN(Cc3ccc(Cl)cc3)C[C@H]12.O=C(O)C(F)(F)F,20.84
21,CC(C)(C)c1coc([C@@H]2COCCN2Cc2ccccc2)n1,-6.681
22,CN1CCCC1CCn1ccnc1-c1nc2ccccc2[nH]1 (stereo not given),1.274
23,CCc1cc(N(C)Cc2ncc[nH]2)nc(N2CCOCC2)n1,-9.08
24,COCCN(C)CC(=O)N1C[C@H]2CC[C@@H]1CN(C(=O)c1ccncc1)C2,3.629
